B1: TGTG (dsDNA)
DNA 1: GCTATCTAGTGCTCAGTACGCACTGTGTGAGGAAACTTCTGGCAGGACCAGGTCATGAGATCGGAAGAGCACACGTCTGAACTCCAGTCA
DNA 2: TGACTGGAGTTCAGACGTGTGCTCTTCCGATCTCATGACCTGGTCCTGCCAGAAGTTTCCTCACACAGTGCGTACTGAGCACTAGATAGC
RNA: AAUUUCUACUCUUGUAGAUAGGAAACUUCUGGCAGGACC
B2: TGTT (dsDNA)
DNA 1: GCTATCTAGTGCTCAGTACGCACTGTGTTAGGAAACTTCTGGCAGGACCAGGTCATGAGATCGGAAGAGCACACGTCTGAACTCCAGTCA
DNA 2: TGACTGGAGTTCAGACGTGTGCTCTTCCGATCTCATGACCTGGTCCTGCCAGAAGTTTCCTAACACAGTGCGTACTGAGCACTAGATAGC
RNA: AAUUUCUACUCUUGUAGAUAGGAAACUUCUGGCAGGACC
B3: TTAG (dsDNA)
DNA 1: GCTATCTAGTGCTCAGTACGCACTGTTAGAGGAAACTTCTGGCAGGACCAGGTCATGAGATCGGAAGAGCACACGTCTGAACTCCAGTCA
DNA 2: TGACTGGAGTTCAGACGTGTGCTCTTCCGATCTCATGACCTGGTCCTGCCAGAAGTTTCCTCTAACAGTGCGTACTGAGCACTAGATAGC
RNA: AAUUUCUACUCUUGUAGAUAGGAAACUUCUGGCAGGACC
B4: TTAT (dsDNA)
DNA 1: GCTATCTAGTGCTCAGTACGCACTGTTATAGGAAACTTCTGGCAGGACCAGGTCATGAGATCGGAAGAGCACACGTCTGAACTCCAGTCA
DNA 2: TGACTGGAGTTCAGACGTGTGCTCTTCCGATCTCATGACCTGGTCCTGCCAGAAGTTTCCTATAACAGTGCGTACTGAGCACTAGATAGC
RNA: AAUUUCUACUCUUGUAGAUAGGAAACUUCUGGCAGGACC
B5: TTCG (dsDNA)
DNA 1: GCTATCTAGTGCTCAGTACGCACTGTTCGAGGAAACTTCTGGCAGGACCAGGTCATGAGATCGGAAGAGCACACGTCTGAACTCCAGTCA
DNA 2: TGACTGGAGTTCAGACGTGTGCTCTTCCGATCTCATGACCTGGTCCTGCCAGAAGTTTCCTCGAACAGTGCGTACTGAGCACTAGATAGC
RNA: AAUUUCUACUCUUGUAGAUAGGAAACUUCUGGCAGGACC
B6: TTGG (dsDNA)
DNA 1: GCTATCTAGTGCTCAGTACGCACTGTTGGAGGAAACTTCTGGCAGGACCAGGTCATGAGATCGGAAGAGCACACGTCTGAACTCCAGTCA
DNA 2: TGACTGGAGTTCAGACGTGTGCTCTTCCGATCTCATGACCTGGTCCTGCCAGAAGTTTCCTCCAACAGTGCGTACTGAGCACTAGATAGC
RNA: AAUUUCUACUCUUGUAGAUAGGAAACUUCUGGCAGGACC
B7: TTGT (dsDNA)
DNA 1: GCTATCTAGTGCTCAGTACGCACTGTTGTAGGAAACTTCTGGCAGGACCAGGTCATGAGATCGGAAGAGCACACGTCTGAACTCCAGTCA
DNA 2: TGACTGGAGTTCAGACGTGTGCTCTTCCGATCTCATGACCTGGTCCTGCCAGAAGTTTCCTACAACAGTGCGTACTGAGCACTAGATAGC
RNA: AAUUUCUACUCUUGUAGAUAGGAAACUUCUGGCAGGACC
B8: AAAT (dsDNA)
DNA 1: GCTATCTAGTGCTCAGTACGCACTGAAATAGGAAACTTCTGGCAGGACCAGGTCATGAGATCGGAAGAGCACACGTCTGAACTCCAGTCA
DNA 2: TGACTGGAGTTCAGACGTGTGCTCTTCCGATCTCATGACCTGGTCCTGCCAGAAGTTTCCTATTTCAGTGCGTACTGAGCACTAGATAGC
RNA: AAUUUCUACUCUUGUAGAUAGGAAACUUCUGGCAGGACC
B9: AATG (dsDNA)
DNA 1: GCTATCTAGTGCTCAGTACGCACTGAATGAGGAAACTTCTGGCAGGACCAGGTCATGAGATCGGAAGAGCACACGTCTGAACTCCAGTCA
DNA 2: TGACTGGAGTTCAGACGTGTGCTCTTCCGATCTCATGACCTGGTCCTGCCAGAAGTTTCCTCATTCAGTGCGTACTGAGCACTAGATAGC
RNA: AAUUUCUACUCUUGUAGAUAGGAAACUUCUGGCAGGACC
B10: ACAT (dsDNA)
DNA 1: GCTATCTAGTGCTCAGTACGCACTGACATAGGAAACTTCTGGCAGGACCAGGTCATGAGATCGGAAGAGCACACGTCTGAACTCCAGTCA
DNA 2: TGACTGGAGTTCAGACGTGTGCTCTTCCGATCTCATGACCTGGTCCTGCCAGAAGTTTCCTATGTCAGTGCGTACTGAGCACTAGATAGC
RNA: AAUUUCUACUCUUGUAGAUAGGAAACUUCUGGCAGGACC
B11: ACCA (dsDNA)
DNA 1: GCTATCTAGTGCTCAGTACGCACTGACCAAGGAAACTTCTGGCAGGACCAGGTCATGAGATCGGAAGAGCACACGTCTGAACTCCAGTCA
DNA 2: TGACTGGAGTTCAGACGTGTGCTCTTCCGATCTCATGACCTGGTCCTGCCAGAAGTTTCCTTGGTCAGTGCGTACTGAGCACTAGATAGC
RNA: AAUUUCUACUCUUGUAGAUAGGAAACUUCUGGCAGGACC
B12: ACCT (dsDNA)
DNA 1: GCTATCTAGTGCTCAGTACGCACTGACCTAGGAAACTTCTGGCAGGACCAGGTCATGAGATCGGAAGAGCACACGTCTGAACTCCAGTCA
DNA 2: TGACTGGAGTTCAGACGTGTGCTCTTCCGATCTCATGACCTGGTCCTGCCAGAAGTTTCCTAGGTCAGTGCGTACTGAGCACTAGATAGC
RNA: AAUUUCUACUCUUGUAGAUAGGAAACUUCUGGCAGGACC
B13: AGGG (dsDNA)
DNA 1: GCTATCTAGTGCTCAGTACGCACTGAGGGAGGAAACTTCTGGCAGGACCAGGTCATGAGATCGGAAGAGCACACGTCTGAACTCCAGTCA
DNA 2: TGACTGGAGTTCAGACGTGTGCTCTTCCGATCTCATGACCTGGTCCTGCCAGAAGTTTCCTCCCTCAGTGCGTACTGAGCACTAGATAGC
RNA: AAUUUCUACUCUUGUAGAUAGGAAACUUCUGGCAGGACC
B14: ATAG (dsDNA)
DNA 1: GCTATCTAGTGCTCAGTACGCACTGATAGAGGAAACTTCTGGCAGGACCAGGTCATGAGATCGGAAGAGCACACGTCTGAACTCCAGTCA
DNA 2: TGACTGGAGTTCAGACGTGTGCTCTTCCGATCTCATGACCTGGTCCTGCCAGAAGTTTCCTCTATCAGTGCGTACTGAGCACTAGATAGC
RNA: AAUUUCUACUCUUGUAGAUAGGAAACUUCUGGCAGGACC
B15: ATAT (dsDNA)
DNA 1: GCTATCTAGTGCTCAGTACGCACTGATATAGGAAACTTCTGGCAGGACCAGGTCATGAGATCGGAAGAGCACACGTCTGAACTCCAGTCA
DNA 2: TGACTGGAGTTCAGACGTGTGCTCTTCCGATCTCATGACCTGGTCCTGCCAGAAGTTTCCTATATCAGTGCGTACTGAGCACTAGATAGC
RNA: AAUUUCUACUCUUGUAGAUAGGAAACUUCUGGCAGGACC

molecular target: dAsCas12a Ultra (Acidaminococcus sp., UniProt U2UMQ6 1-1307, M537R;F870L;D908A;E993A;D1235A); test: Spec-seq (native PAGE EMSA with sequencing of bound and unbound); 25 mM Tris-HCl pH 7.4, 150 mM KCl, 5 mM MgCl2, 10% glycerol, 1 mM DTT, 40 ng/uL salmon sperm DNA; 400 nM Cas12a, 480 nM crRNA, 50 nM library, 37 C 1 h; native PAGE at room temperature; high values mean tight binding; conditions: protein: recombinant

Binder	binding signal [lnKA]
B1	-7.7
B2	-7.9
B3	-8.15
B4	-8.23
B5	-6.85
B6	-7.84
B7	-7.79

molecular target: dAsCas12a E174R (Acidaminococcus sp., UniProt U2UMQ6 1-1307, E174R;D908A;E993A;D1235A); test: as above; conditions: protein: recombinant;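 further: relative affinity from the bound to unbound sequence frequency ratio in Spec-seq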

Binder	binding signal [lnKA]
B1	-8.19
B2	-8.41
B3	-8.42
B4	-8.07
B5	-7.11
B6	-8.2
B7	-7.77
B8	-8.92
B9	-8.3
B10	-8.97
B11	-8.92
B12	-8.9
B13	-8.84
B14	-8.88
B15	-8.59

molecular target: dAsCas12a S542R (Acidaminococcus sp., UniProt U2UMQ6 1-1307, S542R;D908A;E993A;D1235A); test: as above; conditions: protein: recombinant;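 further: relative affinity from the bound to unbound sequence frequency ratio in Spec-seq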

Binder	binding signal [lnKA]
B1	-7.46
B2	-7.82
B3	-7.46
B4	-7.55
B5	-3.01
B6	-7.64
B7	-7.47
B8	-8.45
B9	-8.21
B10	-8.62
B11	-6.94
B12	-7.8
B13	-8.44
B14	-8.31
B15	-8.38

molecular target: dAsCas12a K548R (Acidaminococcus sp., UniProt U2UMQ6 1-1307, K548R;D908A;E993A;D1235A); test: as above; conditions: protein: recombinant

Binder	binding signal [lnKA]
B1	-8.2
B5	-8.63

molecular target: d-enCas12a (Acidaminococcus sp., UniProt U2UMQ6 1-1307, E174R;S542R;K548R;D908A;E993A;D1235A); test: as above; conditions: protein: recombinant

Binder	binding signal [lnKA]
B1	-2.08
B2	-3.23
B3	-4.03
B4	-4.53
B5	-1.14
B6	-5.22
B7	-4.47
B8	-5.69
B9	-3.79
B10	-5.81
B11	-4.21
B12	-5.41
B13	-5.86
B14	-5.6
B15	-5.63

molecular target: d-enCas12a-Ultra (Acidaminococcus sp., UniProt U2UMQ6 1-1307, E174R;S542R;K548R;M537R;F870L;D908A;E993A;D1235A); test: as above; conditions: protein: recombinant;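 further: relative affinity from the bound to unbound sequence frequency ratio in Spec-seq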

Binder	binding signal [lnKA]
B1	-0.568
B2	-0.889
B3	-1.65
B4	-2.12
B5	-0.323
B6	-2.4
B7	-1.69
B8	-3.07
B9	-1.81
B10	-3.49
B11	-0.992
B12	-2.23
B13	-3.51
B14	-3.31
B15	-3.33

Source: publication PMC8222333, “AsCas12a ultra nuclease facilitates the rapid generation of therapeutic cell medicines”
